Pf apPOL block = Pf-apPOL DNA polymerase inhibition; 0.25% of 210,000 active; AID 1794808; Recombinant Pf-apPOL, molecular beacon fluorescence, 1.5 h; inhibition, % at 10 µM
mHTT-CaM PPI inh = inhibitors of human mutant huntingtin-calmodulin interaction; P42858; 3.6% of 190,000 active; inhibition, % at 15 µM; AlphaScreen His-mHTT/GST-CaM binding, luminescence; AID 1671202
Target sequence (P42858 whole entry, looked up, change not shown): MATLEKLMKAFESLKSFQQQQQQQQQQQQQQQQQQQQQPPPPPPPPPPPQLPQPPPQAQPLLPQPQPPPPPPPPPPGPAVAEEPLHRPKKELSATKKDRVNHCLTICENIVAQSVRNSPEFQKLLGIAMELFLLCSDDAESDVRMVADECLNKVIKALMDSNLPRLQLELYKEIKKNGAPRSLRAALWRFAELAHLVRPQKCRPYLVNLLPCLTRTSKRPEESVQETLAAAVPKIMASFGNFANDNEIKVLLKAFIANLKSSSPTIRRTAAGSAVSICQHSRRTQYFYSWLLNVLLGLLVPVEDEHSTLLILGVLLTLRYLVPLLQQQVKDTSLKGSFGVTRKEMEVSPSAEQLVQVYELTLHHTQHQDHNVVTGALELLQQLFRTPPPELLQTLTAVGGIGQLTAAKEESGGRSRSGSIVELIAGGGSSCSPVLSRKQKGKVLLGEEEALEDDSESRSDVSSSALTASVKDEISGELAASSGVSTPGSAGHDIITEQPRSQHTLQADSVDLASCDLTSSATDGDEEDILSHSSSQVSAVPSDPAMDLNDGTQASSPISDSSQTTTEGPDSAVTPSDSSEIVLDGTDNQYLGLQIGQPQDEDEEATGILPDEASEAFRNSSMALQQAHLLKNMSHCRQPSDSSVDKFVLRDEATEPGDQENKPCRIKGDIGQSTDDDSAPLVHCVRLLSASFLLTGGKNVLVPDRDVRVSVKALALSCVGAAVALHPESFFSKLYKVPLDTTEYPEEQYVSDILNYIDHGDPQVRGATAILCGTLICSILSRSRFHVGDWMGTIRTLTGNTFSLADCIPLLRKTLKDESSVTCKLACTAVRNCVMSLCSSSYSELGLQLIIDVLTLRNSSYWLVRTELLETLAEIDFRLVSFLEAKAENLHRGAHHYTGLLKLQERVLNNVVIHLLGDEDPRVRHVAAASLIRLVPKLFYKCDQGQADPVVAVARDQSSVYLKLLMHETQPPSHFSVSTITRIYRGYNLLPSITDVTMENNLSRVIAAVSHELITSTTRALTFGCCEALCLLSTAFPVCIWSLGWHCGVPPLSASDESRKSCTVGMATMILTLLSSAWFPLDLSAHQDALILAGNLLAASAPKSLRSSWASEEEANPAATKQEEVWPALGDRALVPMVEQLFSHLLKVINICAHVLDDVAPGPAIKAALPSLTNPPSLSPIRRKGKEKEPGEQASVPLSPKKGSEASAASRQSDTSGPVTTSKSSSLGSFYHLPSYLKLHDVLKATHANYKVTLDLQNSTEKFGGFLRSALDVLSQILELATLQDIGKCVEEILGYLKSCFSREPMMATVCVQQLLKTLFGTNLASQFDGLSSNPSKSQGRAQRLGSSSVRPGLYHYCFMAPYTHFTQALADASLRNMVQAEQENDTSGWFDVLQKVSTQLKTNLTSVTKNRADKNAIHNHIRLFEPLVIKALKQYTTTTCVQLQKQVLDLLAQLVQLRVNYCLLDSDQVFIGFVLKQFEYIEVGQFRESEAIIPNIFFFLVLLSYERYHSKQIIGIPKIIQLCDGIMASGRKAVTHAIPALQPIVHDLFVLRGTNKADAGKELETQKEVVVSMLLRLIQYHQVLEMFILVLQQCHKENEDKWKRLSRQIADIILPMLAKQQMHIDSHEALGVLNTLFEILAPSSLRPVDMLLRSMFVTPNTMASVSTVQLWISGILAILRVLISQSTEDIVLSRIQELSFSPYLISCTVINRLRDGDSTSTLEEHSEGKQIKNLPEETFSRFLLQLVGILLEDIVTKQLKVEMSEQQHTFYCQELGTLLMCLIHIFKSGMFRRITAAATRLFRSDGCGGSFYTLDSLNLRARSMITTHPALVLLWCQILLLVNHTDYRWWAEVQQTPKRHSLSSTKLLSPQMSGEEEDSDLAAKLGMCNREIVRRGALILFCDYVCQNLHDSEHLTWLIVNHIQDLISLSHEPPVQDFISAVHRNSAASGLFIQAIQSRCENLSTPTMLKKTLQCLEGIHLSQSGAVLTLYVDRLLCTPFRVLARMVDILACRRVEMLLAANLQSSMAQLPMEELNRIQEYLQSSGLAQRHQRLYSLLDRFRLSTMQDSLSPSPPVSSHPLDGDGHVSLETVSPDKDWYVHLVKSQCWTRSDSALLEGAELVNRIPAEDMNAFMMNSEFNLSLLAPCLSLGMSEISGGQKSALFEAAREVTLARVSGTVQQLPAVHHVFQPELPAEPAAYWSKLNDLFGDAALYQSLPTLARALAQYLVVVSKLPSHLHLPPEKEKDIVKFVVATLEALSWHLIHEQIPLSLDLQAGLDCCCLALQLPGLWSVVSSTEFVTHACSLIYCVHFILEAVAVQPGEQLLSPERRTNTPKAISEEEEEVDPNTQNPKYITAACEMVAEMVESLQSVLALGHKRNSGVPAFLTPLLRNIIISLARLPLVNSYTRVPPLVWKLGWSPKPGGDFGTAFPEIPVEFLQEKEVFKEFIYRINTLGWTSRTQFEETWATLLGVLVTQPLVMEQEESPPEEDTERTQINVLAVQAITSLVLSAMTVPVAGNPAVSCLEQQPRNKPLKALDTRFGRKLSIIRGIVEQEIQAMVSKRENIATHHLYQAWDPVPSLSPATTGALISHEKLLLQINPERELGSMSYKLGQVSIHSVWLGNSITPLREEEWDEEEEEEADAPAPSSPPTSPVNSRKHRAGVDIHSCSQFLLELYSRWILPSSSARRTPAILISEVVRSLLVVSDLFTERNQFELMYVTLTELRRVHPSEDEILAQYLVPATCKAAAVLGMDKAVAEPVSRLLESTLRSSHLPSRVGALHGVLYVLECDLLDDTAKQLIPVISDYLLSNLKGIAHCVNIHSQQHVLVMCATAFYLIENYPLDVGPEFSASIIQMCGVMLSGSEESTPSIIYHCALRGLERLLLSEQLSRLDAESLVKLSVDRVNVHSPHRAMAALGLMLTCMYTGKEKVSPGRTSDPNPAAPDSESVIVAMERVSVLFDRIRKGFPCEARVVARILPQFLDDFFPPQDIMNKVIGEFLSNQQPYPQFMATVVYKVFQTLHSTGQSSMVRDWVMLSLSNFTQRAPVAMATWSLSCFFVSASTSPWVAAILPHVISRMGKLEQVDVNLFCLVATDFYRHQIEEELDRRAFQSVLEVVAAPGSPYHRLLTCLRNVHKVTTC
Numbers stand for hits; n = inactive; x = no result given; + = active, no number; ! = a repeat was not active. Shown are actives, neighbours in structure and some others; about 3.5% of the full set was active somewhere. No stated cut-off is given here; in the data, active means inhibition above about 50%; inactive means the rest.

SMILES | Pf apPOL block | mHTT-CaM PPI inh
CN1CCN(c2ccc([N+](=O)[O-])c(-n3nc(-c4ccccc4)c4ccccc4c3=O)c2)CC1 | n | 55!
CCCc1ccc(Oc2c(-c3ccc(O)cc3O)n[nH]c2C)cc1 | n | 80
CC1C(OCC(O)CSc2ccccn2)C2CCC1C2(C)C (stereo not given) | n | n
Cc1ccc(-c2ccc(N3CCN(S(C)(=O)=O)CC3)nn2)cc1C | n | n
O=C1C=CC(=NOC(=O)c2ccccc2Br)C=C1 | n | 89.0
COc1ccc(OC)c(Nc2nc(-c3sc(N)nc3C)cs2)c1 | n | 81
O=C1NC2(CCN(Cc3ccccc3Cl)CC2)N=C1c1cccc(F)c1 | n | n
CCCN(CCC)C(=O)c1cn(CC)c2nc(C)ccc2c1=O | n | n
O=C(c1ccccc1)C1CN(Cc2ccccc2)CCC1(O)c1ccccc1 (stereo not given) | n | 70
CN(C)CCNC(=O)CN1C(=O)/C(=C/c2ccc(Cl)cc2)Sc2ccccc21 | n | n
Cc1ccc(C2CC(c3ccc(Cl)cc3)n3nnnc3N2)cc1 (stereo not given) | n | 54
O=[N+]([O-])c1cc(Br)c(O)c(/C=C/c2ccc3cccc(O)c3n2)c1 | n | 83
Clc1ccc(-c2nc3ncccn3c2NC2CCCC2)cc1 | n | n
CC1=NN(c2ccccc2)C(=O)/C1=C/c1ccc(-c2ccccc2Cl)o1 | n | n
CCC(NS(=O)(=O)c1cc(Cl)ccc1OC)C12CC3CC(CC(C3)C1)C2 (stereo not given) | n | n
CCOC(=O)N1CCC2(CC1)N=C(c1cc(Cl)ccc1O)CC(c1ccccc1)N2 (stereo not given) | n | n
CCCCC(=O)N1CCc2c(c(C(=O)NCc3ccccc3)nn2C)C1 | n | n
COc1ccc(N2CCN(C(=O)c3sc4cccc(F)c4c3OC)CC2)cc1 | n | 64
NC(=O)CSc1nc2ccccc2nc1SCC(N)=O | n | n
CC(=O)NC(c1cccs1)c1cc([N+](=O)[O-])c2cccnc2c1O (stereo not given) | n | 100.0
CN1c2cc(C(=O)N3CCN(c4ccccc4Cl)CC3)ccc2C(=O)N2CCCCC21 (stereo not given) | n | n
O=S(=O)(O)c1cc(I)c(O)c2ncccc12 | n | 100
Cc1ccc(CN2C(=O)C(=O)c3cc(Br)ccc32)cc1 | n | 51.0
CC(C)(C)N=C1Nc2ncccc2NC12CCCN(C(=O)Cc1cccnc1)C2 (stereo not given) | n | n
COc1ccc(N=Cc2ccc(O)c3c2OC(N)=C(C#N)C3c2cccc([N+](=O)[O-])c2)cc1 (stereo not given) | n | 99
SMILES | Pf apPOL block | mHTT-CaM PPI inh
Cc1ccccc1OCC1CNC(=O)O1 (stereo not given) | n | n
Cc1cc(N2CCCCC2)nc(NCCNC(=O)Nc2ccc(F)cc2F)n1 | n | n
COc1ccccc1N1CCN(C(=O)c2nn(-c3ccc(F)cc3)c(=O)cc2OC)CC1 | n | n
CCN1c2ccc(F)cc2C(=O)NC12CCN(C(=O)c1cccc(F)c1)CC2 | n | n
O=c1oc2c(-c3ccc([N+](=O)[O-])cc3)cc(O)cc2s1 | n | n
CC(=O)N(C)c1ccc(N=Cc2cc3c(cc2[N+](=O)[O-])OCO3)cc1 | n | n
CCOc1ccccc1C=C1Oc2c(ccc(O)c2CN2CCN(CC)CC2)C1=O | n | n
COc1ccc(-n2nc(C(=O)N3CCCC3)c3ccccc3c2=O)c(OC)c1 | n | n
O=C(NCCc1csc(C2CCCN(C(=O)Cc3cccc(Cl)c3)C2)n1)C1CCC1 (stereo not given) | n | n
CCCN(CCC)c1c([N+](=O)[O-])cc([N+](=O)[O-])c2cccnc12 | n | 80
O=C(c1ccc(OCC2CCCN2C(=O)CC2CCCCC2)cc1)N1CCCC1 (stereo not given) | n | n
O=C(c1ccc(S(=O)(=O)N2CCCCC2)cc1)N1CCN(c2ccccc2)CC1 | n | 100
O=C(c1ccsc1)N1CCC(c2nc(-c3ccc(F)cc3)n[nH]2)CC1 | n | n
CCCOc1nn(CCC)cc1C(=O)NCc1ccccc1Cl | n | n
COc1ccccc1-c1nc(C2CCN(C(=O)Cc3cccc4ccccc34)CC2)no1 | n | n
CCOCC(=O)N1CCCC(c2ccnc(Nc3ccc(OC)cc3)n2)C1 (stereo not given) | n | n
O=C(NCc1ccc(F)cc1)C1CCCN(c2nccnc2Sc2ccccc2)C1 (stereo not given) | n | n
COCCC1CCN(C(=O)c2cc(F)ccc2Cl)CC1 | n | n
COc1ccccc1N=Cc1cc(OC)c(OCc2ccccc2)cc1[N+](=O)[O-] | n | 95.0
COc1cccc(Cn2cccc2-c2nc(C)no2)c1 | n | n
COc1ccc(NC(=O)N2CCc3cn(CC(C)C)c4cccc(c34)C2)cc1 | n | n
COc1ccccc1C1C(C(=O)c2cccs2)=C(O)C(=O)N1c1nc(C)c(C)s1 (stereo not given) | n | n
